High-throughput results from PubChem.
TRHR enhancer: allosterically enhances the human TRH receptor. hit rate 0.66% among 360,000. enhancement, % at 2 µM. TRHR cells, fluo-8 calcium fluorescence, EC20 TRH enhancement. AID 493056; in the data active means enhancement above about 30%; further: 0% is about no effect
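Enhancer read-out: after compound pinning and an initial kinetic agonist-mode read, an EC20 of TRH (10 nM final) was injected and fluo-8 calcium signal (Ex 480/Em 530) followed at 1 s/cycle for 100 cycles in TRHR-expressing cells.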
D1 ag: human D1 receptor agonism; HEK293 T-REx D1 cells, calcium flux, agonist mode; P21728; activation, % at 2 µM; hit rate 1% among 360,000; further: 0% is about no effect
Target sequence (P21728 whole entry, looked up): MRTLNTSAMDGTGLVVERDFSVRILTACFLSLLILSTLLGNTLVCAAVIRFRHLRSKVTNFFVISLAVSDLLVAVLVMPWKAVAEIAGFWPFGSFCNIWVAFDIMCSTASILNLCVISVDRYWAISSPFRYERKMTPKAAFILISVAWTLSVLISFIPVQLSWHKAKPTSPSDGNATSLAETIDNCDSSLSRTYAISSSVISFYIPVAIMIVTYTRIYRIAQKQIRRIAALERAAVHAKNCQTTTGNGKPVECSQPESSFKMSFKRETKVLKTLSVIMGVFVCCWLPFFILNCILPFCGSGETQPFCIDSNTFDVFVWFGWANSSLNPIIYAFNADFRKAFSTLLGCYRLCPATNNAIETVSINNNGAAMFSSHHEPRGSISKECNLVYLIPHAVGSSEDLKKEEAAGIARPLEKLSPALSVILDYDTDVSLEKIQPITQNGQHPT
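Tetracycline-induced HEK293 TREx D1 cells, force-coupled to calcium signalling, were dye-loaded with a no-wash calcium kit. Compound was pin-added after a 10 s baseline. Fluorescence was read kinetically at 1 cycle/s for 180 s, with calcium rises flagged as agonism.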
D1 potentiator: enhances dopamine response at the human D1 receptor; P21728; HEK293 TREx D1 cells, calcium flux, dopamine EC20 potentiation; potentiation, % at 10 µM; hit rate 0.036% among 360,000; in the data active means potentiation above about 30%; further: 0% is about no effect
D1 antagonist: human D1 dopamine receptor antagonism; P21728; HEK293 TREx D1 cells, calcium flux, dopamine EC80; active compounds read low; activity change, negative = inhibition, % at 10 µM; hit rate 3.2% among 360,000; AID 504652; in the data active means activity change below about -30%; further: on the % scale 0 is the no-effect control and ±100 the full control effect
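After overnight tetracycline induction at 30 C, force-coupled D1 HEK293 cells took up a no-wash calcium dye at room temperature. Compounds were added and monitored 180 s, and the response to EC80 dopamine was then recorded.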
TRHR ag: agonists of human TRH receptor. TRHR cells, calcium flux fluo-8, FDSS agonist mode. P34981. activation, % at 2 µM. hit rate 0.18% among 360,000; further: 0% is about no effect
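Steps: seed TRHR cells overnight; add fluo-8 no-wash Ca dye, RT 30 min–1.5 h; record 10 s baseline; pin-transfer compounds; monitor fluorescence 1 cycle/s for the agonist window. Calcium increases flag candidate agonists.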
* hit, by the source's call. In the library only some 4.6% were active in any assay of this set; here they are far more common. Unless noted, no stated cut-off is given here; in the data, active means activation above about 30%; inactive means the rest.

`N#Cc1ccsc1NC(=O)c1ccc(Cl)c([N+](=O)[O-])c1` gave TRHR enhancer 1.1, D1 ag 39.2*, D1 potentiator -1.4, D1 antagonist -37.8* and TRHR ag 11.8.
For COC(=O)c1c(C)n(-c2ccc(C)cc2)c2ccc(O)cc12 the results were TRHR enhancer -3.9, D1 ag 1.8, D1 potentiator -9.4, D1 antagonist -61.7* and TRHR ag -0.3.
`CC(C)(C)c1ccc(OCC(=O)NCC2(N3CCOCC3)CCCCC2)cc1` gave TRHR enhancer 0.2, D1 ag 3.9, D1 potentiator -0.2, D1 antagonist -3.5 and TRHR ag 0.0.
`COc1ccc(/C=N/NC(=O)c2nnn(-c3nonc3N)c2-c2cccs2)cc1OC` gave TRHR enhancer -1.0, D1 ag 5.2, D1 potentiator 0.1, D1 antagonist -12.4 and TRHR ag 0.6.
Screening CCc1ccc(C(=O)c2cnc3ccc(F)cc3c2S(=O)(=O)c2ccccc2)cc1 returned TRHR enhancer -1.1, D1 ag 2.4, D1 potentiator -6.9, D1 antagonist -42.3* and TRHR ag -0.5.
`COc1cc2c(cc1OC)C(COc1ccc3c(C)cc(=O)oc3c1)N(C(=O)c1ccc(C)cc1)CC2` (stereo unspecified) gave TRHR enhancer -0.3, D1 ag 6.0, D1 potentiator 1.1, D1 antagonist -0.4 and TRHR ag 0.8.
For CCn1c(O)c(N=NC(=O)C2C(=O)NCC2c2ccccc2)c2ccccc21 (stereo unspecified) the results were TRHR enhancer -6.0, D1 ag 1.0, D1 potentiator -2.5, D1 antagonist -80.2* and TRHR ag -1.0.
Screening O=C(c1ccccc1Cl)N1CCNCC1 returned TRHR enhancer 8.8, D1 ag 1.3, D1 potentiator 3.1, D1 antagonist 5.2 and TRHR ag 0.0.
CCCCn1c(CCc2ccccc2)nc2cc3[nH]c(=O)c(C(C)C)nc3cc21 was read as TRHR enhancer -1.4, D1 ag 1.5, D1 potentiator -16.9, D1 antagonist -81.6* and TRHR ag -0.2.
For COc1ccc(C(=O)NC(=S)Nc2cc3oc4ccccc4c3cc2OC)cc1 the results were TRHR enhancer -1.2, D1 ag 2.9, D1 potentiator -7.5, D1 antagonist -78.3* and TRHR ag 1.2.
For CC(OC(=O)c1cccc(-n2cnnn2)c1)C(=O)Nc1cccc(Cl)c1 (stereo unspecified) the results were TRHR enhancer -2.9, D1 ag 8.2, D1 potentiator -5.3, D1 antagonist -35.6* and TRHR ag -0.3.
CCCn1c(=O)n(-c2cc(Cl)c(OC)cc2OC)c(=O)c2c3c(sc21)CN(C(C)=O)CC3 was read as TRHR enhancer -1.6, D1 ag 0.8, D1 potentiator -0.6, D1 antagonist -4.9 and TRHR ag 0.1.
O=C(Nc1cccc2ccccc12)N(CCO)C1CCS(=O)(=O)C1 (stereo unspecified) was read as TRHR enhancer -0.4, D1 ag -2.4, D1 potentiator 3.0, D1 antagonist -71.0* and TRHR ag 0.2.
For CCCC(=O)N1CCN(c2nc3ccc(F)cc3s2)CC1 the results were TRHR enhancer -0.9, D1 ag 7.6, D1 potentiator 0.9 and TRHR ag 0.1.
Screening CCc1ccc(-c2nc(CN3CCC(C(=O)NCCc4ccc(OC)c(OC)c4)CC3)c(C)o2)cc1 returned TRHR enhancer -3.2, D1 ag 30.2*, D1 potentiator -6.2, D1 antagonist -24.6 and TRHR ag 0.5.
`Nc1nc2ccccc2n1CCOc1ccccc1Cl` gave TRHR enhancer 1.4, D1 ag 19.8, D1 potentiator -6.0, D1 antagonist -36.2* and TRHR ag 1.2.
Screening O=C(Nc1ccc(N=Nc2ccccc2)cc1)c1ccccc1Cl returned TRHR enhancer 9.0, D1 ag 2.1, D1 potentiator -6.2, D1 antagonist -7.9 and TRHR ag -0.9.
`Cc1ccc(CNC(=O)CCc2c(C)nc3nc(C)nn3c2C)cc1` gave TRHR enhancer 13.7, D1 ag 0.1, D1 potentiator -2.5, D1 antagonist -10.2 and TRHR ag -0.6.
For O=C(c1ccc([N+](=O)[O-])cc1)N1c2ncnn2C2(CCCCC2)[C@@H]2CCCC[C@@H]21 the results were TRHR enhancer 2.8, D1 ag 1.4, D1 potentiator 0.3, D1 antagonist -5.1 and TRHR ag -0.9.
For O=C(c1c(F)cccc1F)N1CCCC(c2nc(-c3ccc(F)cc3)no2)C1 (stereo unspecified) the results were TRHR enhancer 2.8, D1 ag 6.0, D1 potentiator 2.0, D1 antagonist -31.0* and TRHR ag 0.5.
`Cc1nc2scc(C)n2c(=O)c1S(=O)(=O)N1CCN(c2ccccc2)CC1` gave TRHR enhancer -1.2, D1 ag -3.5, D1 potentiator -3.2, D1 antagonist -3.7 and TRHR ag -0.1.
`COc1ccccc1C(=O)Nc1ccc2nc(SCC(=O)N3CCCC3)sc2c1` gave TRHR enhancer 1.5, D1 ag 5.1, D1 potentiator 2.5, D1 antagonist 0.8 and TRHR ag 0.8.
Screening CS(=O)(=O)N(Cc1ccccc1)c1ccc(C(=O)Nc2ccc(Cl)cc2)cc1 returned TRHR enhancer -3.0, D1 ag 7.4, D1 potentiator -2.0, D1 antagonist 7.4 and TRHR ag 2.3.
CC(=O)Oc1ccc(C(=O)Nc2ccc(S(=O)(=O)N3CCOCC3)cc2)cc1 was read as TRHR enhancer 40.7*, D1 ag 6.4, D1 potentiator 1.2, D1 antagonist -90.1* and TRHR ag 1.4.
`O=C(NCCc1ccc(Cl)cc1Cl)c1cncc(Br)c1` gave TRHR enhancer 8.0, D1 ag 4.4, D1 potentiator -12.3, D1 antagonist -38.1* and TRHR ag -0.6.
`COc1ccc(C2(C(N)=O)CCCCC2)cc1OC` gave TRHR enhancer -6.2, D1 ag 4.2, D1 potentiator 0.1, D1 antagonist -2.1 and TRHR ag -0.2.
Screening COc1cc(NC(=O)CCn2nc(C)c(S(=O)(=O)N3CCCCC3)c2C)cc(OC)c1OC returned TRHR enhancer 19.7, D1 ag -1.1, D1 potentiator -0.6, D1 antagonist 1.9 and TRHR ag 0.1.
Screening Cc1ccc2nc3n(c(=O)c2c1)-c1cc(Cl)ccc1C(=O)NC3Cc1ccccc1 (stereo unspecified) returned TRHR enhancer -0.1, D1 ag 1.6, D1 potentiator 0.2, D1 antagonist -37.5* and TRHR ag -0.6.
